These results are taken from PubChem BioAssay (NCATS).

Records with an inconclusive call do not appear. Where a call stands in place of a potency, no number is given. A number with no mark means an inactive call. Active and inactive are the calls of the source. Calls come from the whole dose curve; as a rule, active = well fitted curve in the direction sought with a large enough effect; inconclusive = small, poorly fitted or top-dose-only effect, or another doubt; inactive = no such curve, though single readings can be large; an effect the other way counts as inactive or inconclusive.

One assay concerns HACAT. The experiment in a line: qHTS assay to identify novel small-molecules to repurpose for Merkel cell carcinoma treatment (AID 1296009). Note: nearly all actives have a fitted effect of over 60% in size. As to conditions: MCC and control cell lines, CellTiter-Glo viability, 72 h; at 44.8 µM (top of the series) unless noted. In short, it runs like this: (§1)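 CellTiter-Glo luminescence after 72 hr compound exposure at 37 degree celsius gave cell viability. Libraries NPC and MIPE were run as 8- and 11-point dose responses; RLUs normalized to DMSO (negative) and no-cell (cytotoxicity) controls.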
On the technique in general: Quantitative high-throughput screening tests each substance at several concentrations.

The test system of another assay is HEK293T. The assay is described as above. As to conditions: MCC and control cell lines, CellTiter-Glo viability, 72 h; series mostly up to 44.8 µM. The method, boiled down:
as §1
For orientation: In ATP-based viability assays light output follows the ATP content of the culture.

The subject of the next assay is C33A. Put plainly: Primary qHTS to identify gynecologic anti-cancer compounds using libraries of approved drugs and bioactive compounds (AID 1345084). Note: nearly all actives have a fitted effect of over 55% in size. As to conditions: Gynecologic cancer cell panel viability, ATPlite luminescence, 48 h; series mostly up to 57.5 µM. In short, it runs like this: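 Five-concentration response, 48 h; readout is ATP-driven luciferase luminescence.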

Another assay concerns NIH3T3. Put plainly: qHTS assay to identify novel small-molecules to repurpose for Merkel cell carcinoma treatment (AID 1296009). Note: nearly all actives have a fitted effect of over 60% in size. To be noted: MCC and control cell lines, CellTiter-Glo viability, 72 h; at 44.8 µM (top of the series) unless noted. In short, it runs like this:
as §1

On to `C[C@@H]1O[C@@H](OC[C@H]2O[C@@H](OCCc3ccccc3)[C@H](O)[C@@H](O)[C@@H]2O)[C@H](O)[C@H](O)[C@H]1O`, for which the outcome with HACAT is “inactive [at 17.4 µM]”. For the same compound, the Potency entry with HEK293T and with C33A was “inactive” in each case.
In the case of `N[C@H]1C[C@H]1c1ccc(-c2cccc(O)c2)cc1`, the compound was classed as inactive with HACAT and with NIH3T3. In the assay on C33A, the Potency result is “inactive”.
`CC(C)(C)NCc1cc(Nc2ccnc3cc(Cl)ccc23)c2c(c1O)CCCC2`: the outcome in the assay with HEK293T and in the assay with NIH3T3 was “inactive [at 0.588 µM]” each time. The activity change, negative = cytotoxicity with C33A was 15.8% [at 0.462 µM].
As for `CC(C)(O)C1CC=C(C(=O)OCC2OC(Oc3c(O)cc(C(=O)O)cc3O)C(O)C(O)C2O)CC1` (centres undefined), the Potency result in the assay with HEK293T and in the assay on C33A was “inactive” in each case. Further, in the assay with NIH3T3, the outcome is “inactive [at 17.4 µM]”.
Consider `C=CC(C)(C)C1(CC2NC(=O)C3CCCN3C2=O)C(=O)Nc2cc3c(cc21)C=CC(C)(C)O3` (centres undefined), for which the Potency entry in the assay with HEK293T and with C33A was “inactive” throughout. Further, the outcome in the assay with NIH3T3 is “inactive [at 17.4 µM]”.
On to `O=C1NCc2nc3ccccc3c(=O)n2C1Cc1c[nH]c2ccccc12` (centres undefined), for which the Potency entry in the assay with HEK293T and in the assay with C33A was “inactive” throughout. Moreover, the compound was classed as inactive in the assay with NIH3T3.
Turning to `CC(/C=C/[C@]1(O)[C@@]2(C)CO[C@@]1(C)C[C@@H](O)C2)=C\C(=O)O[C@@H]1O[C@H](CO)[C@@H](O)[C@H](O)[C@H]1O`, the Potency result in the assay on HEK293T and with C33A was “inactive” in each case. Besides, in the assay on NIH3T3, the outcome is “inactive [at 17.4 µM]”.
Take `CC(C)N(C[C@H]1O[C@@H](n2cnc3c(N)ncnc32)[C@H](O)[C@@H]1O)C1CC(CCc2nc3ccc(C(C)(C)C)cc3[nH]2)C1` (some centres undefined): the call in the assay with HACAT was inactive. Also, the Potency result with C33A is “inactive”.
For `Cc1ccc(Sc2cncc3sc(C(N)=O)cc23)cc1`, in the assay with HEK293T, the Potency entry is “inactive”. The compound was called inactive in the assay with NIH3T3.
Consider `COc1ccc([C@@H]2N[C@H](C(=O)O)Cc3c2[nH]c2ccccc32)cc1CN1CCN(c2ccccc2F)CC1`, for which the Potency entry in the assay on HEK293T and in the assay with C33A was “inactive” in each case. The outcome in the assay on NIH3T3 was inactive.
As to `C=C(C)[C@@H](C)[C@H]1O[C@]23C[C@]4(CO2)C(CCC2[C@@]5(C)CC[C@H](O[C@@H]6OC[C@H](O)[C@H](O[C@@H]7O[C@H](CO)[C@@H](O)[C@H](O)[C@H]7O)[C@H]6O[C@@H]6O[C@@H](CO)[C@H](O)[C@H]6O)C(C)(C)C5CC[C@]24C)C3[C@@](C)(O)[C@@H]1OC(C)=O` (some centres undefined), the outcome with HEK293T and with NIH3T3 was “inactive [at 9.27 µM]” throughout. Also, in the assay with C33A, the activity change, negative = cytotoxicity was 0.663% [at 11.6 µM].
As for `CC(C)=CCC[C@](C)(O[C@@H]1O[C@H](CO[C@@H]2OC[C@@H](O)[C@H](O)[C@H]2O)[C@@H](O)[C@H](O)[C@H]1O)[C@H]1CC[C@]2(C)[C@@H]1[C@H](O)C[C@@H]1[C@@]3(C)CC[C@H](O[C@@H]4O[C@H](CO)[C@@H](O)[C@H](O)[C@H]4O[C@@H]4O[C@H](CO)[C@@H](O)[C@H](O)[C@H]4O)C(C)(C)[C@@H]3CC[C@]12C`, the Potency entry in the assay on HEK293T and with C33A was “inactive” in each case. In the assay with NIH3T3, the outcome is “inactive [at 17.4 µM]”.
`COC1=CC(=O)C[C@@H](C)[C@]12Oc1cc(OC)cc(OC)c1C2=O`: the Potency result in the assay with HEK293T and in the assay with C33A was “inactive” in each case. Further, in the assay with NIH3T3, the compound was classed as inactive.
With `CC1(CO)CC[C@]2(C(=O)O[C@@H]3O[C@H](CO)[C@@H](O)[C@H](O)[C@H]3O)CC[C@]3(C)C(=CCC4[C@@]5(C)CC[C@H](O[C@@H]6O[C@H](C(=O)O)[C@@H](O)[C@H](O)[C@H]6O)C(C)(C)C5CC[C@]43C)C2C1` (some centres undefined), the outcome with HEK293T and in the assay on NIH3T3 was “inactive [at 9.27 µM]” in each case. For the same compound, in the assay on C33A, the activity change, negative = cytotoxicity was 12.6% [at 11.6 µM].
`O=C(C1CC1)N1CC[C@@H](Cc2n[nH]c(=O)n2-c2ccc(-c3ccc4occc4c3)cc2)C1`: the outcome in the assay on HACAT is “inactive [at 17.4 µM]”. In addition, the Potency result in the assay on HEK293T and in the assay on C33A was “inactive” each time.
For the compound `CCn1c2ccccc2c2cc(CNC)ccc21`, the outcome in the assay with HACAT and in the assay with NIH3T3 was inactive. The Potency result with C33A was “inactive”.
As for `OC[C@H]1O[C@@H](n2cnc3c(NCc4ccc(O)cc4)ncnc32)[C@H](O)[C@@H]1O`, the Potency result with HEK293T is “inactive”. In addition, the result with NIH3T3 was inactive.
As to `C[C@]12C=CC(=O)C=C1CC[C@@H]1[C@@H]2[C@@H](O)C[C@@]2(C)[C@H]1CC[C@]2(O)C(=O)COC(=O)CCC(=O)O`, the call with HACAT and with NIH3T3 was inactive. In addition, the Potency entry in the assay on C33A was “inactive”.
As for `CCN[C@@H]1C[C@H](N)[C@@H](O[C@H]2OC(CN)=CC[C@H]2N)[C@H](O)[C@H]1O[C@H]1OC[C@](C)(O)[C@H](NC)[C@H]1O`, the outcome in the assay with HACAT was inactive. The Potency entry in the assay on C33A is “inactive”.
With `CNc1nc(Nc2cnn([C@H]3CCN(C4COC4)C[C@@H]3F)c2Cl)ncc1C(F)(F)F`, the call in the assay with HACAT was inactive. The Potency entry in the assay with C33A is “inactive”.
Consider `CC(=O)O[C@@H]1[C@@H](OC(=O)/C=C/c2ccccc2)[C@H](C)O[C@@H](O[C@H]2[C@@H]3C=CO[C@@H](O[C@@H]4O[C@H](CO)[C@@H](O)[C@H](O)[C@H]4O)[C@@H]3[C@@]3(CO)O[C@@H]23)[C@@H]1OC(C)=O`, for which the Potency result in the assay on HEK293T and in the assay on C33A was “inactive” each time. Also, the outcome with NIH3T3 is “inactive [at 17.4 µM]”.
Take `CCOC(=O)Nc1nc2ccccc2[nH]1`: the Potency result in the assay on HEK293T and with C33A was “inactive” in each case. Moreover, the compound was classed as inactive with NIH3T3.
In the case of `CO/N=C(/C(=O)N[C@@H]1C(=O)N2C(C(=O)O)=C(CSC(=O)c3ccco3)CS[C@H]12)c1csc(N)n1`, the outcome in the assay on HACAT is “inactive; activator”. The Potency entry in the assay with C33A was “inactive”.
`C=C(C(=O)OC)C1CCC2(C)C(O[C@@H]3O[C@H](CO)[C@@H](O)[C@H](O)[C@H]3O)CC(=O)C(C)C2C1O` (some centres undefined): the Potency result in the assay on HEK293T and with C33A was “inactive” in each case. Besides, the outcome with NIH3T3 was “inactive [at 17.4 µM]”.
As for `Clc1ccc(CN[C@H]2CCN(c3ncc(Br)cn3)C2)c(Cl)c1`, in the assay on HACAT, the call was inactive. For the same compound, the Potency result in the assay on HEK293T and with C33A was “inactive” throughout.
